# Out of some 360,000 compounds screened, about 130 (0.036%) were called active. Rule as the data show it: active = potentiation above about 30%; inactive = the rest. Only a selection was taken, and actives are over-represented in it overall.
# Target: D(1A) dopamine receptor (Homo sapiens) (UniProt P21728)
# Test: Potentiators of Human D1 Dopamine Receptor: qHTS; also: 0% is about no effect
# Conditions: HEK293 TREx D1 cells, calcium flux, dopamine EC20 potentiation; at 10 µM; stronger effect = higher value
# Text: Dopamine receptors (DARs) are involved in the etiology and/or therapy of a number of neuropsychiatric and endocrine disorders. For instance, all receptor-based antiparkinsonian drugs work via stimulating the D1 DAR subtype whereas all FDA-approved antipsychotic agents are antagonists of this receptor. […] There are three different types of allosteric modulators that we are seeking, two of which will stimulate or augment receptor signaling, allosteric agonists and potentiators, while the third, allosteric antagonists, will attenuate receptor signaling. The present primary screening assay measures compound potentiation of an EC20 dopamine response by tracking calcium flux in a […], inducible Hek293 Trex D1 cell line.
# NIH Chemical Genomics Center [NCGC]
# NIH Molecular Libraries Probe Centers Network [MLPCN]
# Assay Submitter (PI): David Sibley
# Freshly passaged cells are plated in 1536 well black, clear bottom plates at a density of 4000 cells/well in 3 ul of complete media containing 1x tetracycline inducer. After an overnight incubation at 30 C in 5% CO2, cells are loaded with 2 ul of the no wash Calcium Assay Kit (ABD Bioquest) and incubated at room temperature for 30 to 90 minutes. A 10 cycle (1 second/cycle) baseline measurement is taken and then the FDSS online 1536 pintool delivers 23 nl of compound library (as well as dopamine controls) to the plate. The plate is measured for kinetically at 1 cycle/sec for 180 seconds and is considered to be the agonist portion of the assay (eg, compounds which activate a positive calcium response during this portion are flagged as potential agonists). Following the 180 second read, 1 ul of an EC20 of dopamine is delivered by an onboard pipette head. Measurements are taken kinetically for an additional 180 seconds.
# Sequence of D(1A) dopamine receptor (Homo sapiens) (P21728 whole entry, looked up): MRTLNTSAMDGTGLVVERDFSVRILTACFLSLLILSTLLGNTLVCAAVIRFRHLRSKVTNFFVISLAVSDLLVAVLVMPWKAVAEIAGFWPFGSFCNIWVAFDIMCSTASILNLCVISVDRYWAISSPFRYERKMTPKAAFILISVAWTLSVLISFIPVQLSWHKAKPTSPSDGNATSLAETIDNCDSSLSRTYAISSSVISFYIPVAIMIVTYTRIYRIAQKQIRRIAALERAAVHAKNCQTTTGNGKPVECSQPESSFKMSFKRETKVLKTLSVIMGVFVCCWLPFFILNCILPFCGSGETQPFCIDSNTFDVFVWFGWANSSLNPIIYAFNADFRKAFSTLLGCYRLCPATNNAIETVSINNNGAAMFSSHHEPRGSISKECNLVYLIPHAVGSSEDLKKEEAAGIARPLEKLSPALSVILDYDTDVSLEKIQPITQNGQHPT
row,Structure (SMILES),potentiation
1,CCN1CCN(c2cc(C)c3cc(NC(=O)c4cc(Cl)ccc4OC)ccc3n2)CC1,-1.15% (inactive)
2,Cc1ccc(Cl)cc1N1CCN(C(=O)CN2C(=O)COc3ccc(S(=O)(=O)N4CCOCC4)cc32)CC1,4.75% (inactive)
3,Cc1ccc(-c2nc(SCc3ccc(Br)cc3)n3[nH]c(=O)cc3n2)cc1,-0.15% (inactive)
4,COc1cc(CN(CC2CCCO2)C(=O)c2ccccc2F)cc(OC)c1OC (stereo not given),5% (inactive)
5,CCc1ccc(CN(Cc2ccco2)C(=O)c2ccccc2Cl)cc1,-2.55% (inactive)
6,O=C(NCc1nnc(C(=O)Nc2ccc(C(F)(F)F)cc2Cl)o1)c1ccccc1,-8.2% (inactive)
7,O=C(c1ccc2c(c1)N(Cc1ccc(Cl)cc1)C(=O)c1ccccc1S2(=O)=O)N1CCCCC1,-1.9% (inactive)
8,COc1ccc(OC)c(NC(=O)CSc2nc3ccccc3nc2N2CCCCC2)c1,-3.85% (inactive)
9,Cc1ccc(CCNC(=O)Cn2c(-c3cccs3)cc3cc(F)ccc32)cc1,-3.65% (inactive)
10,CCN1C(=O)c2ccccc2S(=O)c2ccc(C(=O)NCc3ccc(F)cc3)cc21 (stereo not given),3% (inactive)
11,CCCCS(=O)(=O)c1oc(-c2cccs2)nc1S(=O)(=O)c1ccccc1,-0.2% (inactive)
12,Brc1ccc(C2CC(c3ccccc3)=Nc3ccccc3N2)cc1 (stereo not given),-5.6% (inactive)
13,Cc1ccccc1OCCC(=O)OCC(=O)NC(C)c1ccccc1 (stereo not given),-0.3% (inactive)
14,COCCNC(=O)c1ccc2c(c1)N=C(C)c1cc(C)ccc1S2,0.1% (inactive)
15,Cc1ccc2ccc3c(c2n1)NS(=O)(=O)c1ccccc1-3,1.45% (inactive)
16,CN1CCN(c2ccccc2NC(=O)COc2ccc(C3CCCCC3)cc2)CC1,37.7% (active)
17,Brc1ccc2c(c1)NC(c1cccnc1)=NC(c1ccccc1)=N2,35.8% (active)
18,CCn1c2ccccc2c2nnc(SCC(=O)O)nc21,-1.3% (inactive)
19,COc1cccc(C(=O)NC2CCN(C#N)CC2)c1,-6.95% (inactive)
20,Cc1cccc(NC(=O)C2CCCN2S(=O)(=O)c2cccc3nsnc23)c1C (stereo not given),-2.95% (inactive)
21,Cc1c(-c2nc(-c3ccc4c(c3)OCO4)no2)nnn1-c1ccc(Br)cc1F,-2.8% (inactive)
22,CCOC(=O)Cn1c(=O)n(-c2ccccc2OC)c2nc(-c3cccc(F)c3)nc(C(N)=O)c21,-1.3% (inactive)

row,Structure (SMILES),potentiation
1,COc1ccc(C2C3=C(CCCC3=O)N(CC(=O)O)C3=C2C(=O)CCC3)cc1,1% (inactive)
2,Cc1ccc(-c2cc(N)n(Cc3cccc(Cl)c3)n2)cc1,-4.4% (inactive)
3,N#Cc1nc(Nc2cc(F)cc(Cl)c2)nc(NC2CCCC2)n1,-0.2% (inactive)
4,Cc1ccc(O)c(NC(=O)CCS(=O)(=O)c2nc(-c3ccc4c(c3)OCO4)cc(C(F)(F)F)n2)c1,-1.35% (inactive)
5,CCc1ccccc1NC(=O)CSc1nnc(-c2ccccc2)c(-c2ccccc2)n1,1% (inactive)
6,COc1ccc(OC)c(-c2nc(C(N)=O)c3c(n2)n(-c2ccc4c(c2)OCO4)c(=O)n3C)c1,0.75% (inactive)
7,Cc1ccc(C)c(Cn2c(=O)n(CCC(=O)NCc3ccc4c(c3)OCO4)c(=O)c3sccc32)c1,0.75% (inactive)
8,COc1ccc(CCNc2nc(-c3ccc(F)cc3)cc(C(F)(F)F)n2)cc1OC,3.1% (inactive)
9,O=C(Cn1cc(SCc2cccc(Cl)c2)c2ccccc21)N1CCCCC1,-2.05% (inactive)
10,CC(C)c1ccc(NC(=O)Cn2nnc(C(=O)NCCc3ccccc3)c2N)cc1,-1.7% (inactive)
11,O=S(=O)(c1ccccc1)c1nc(-c2ccc(Cl)cc2Cl)oc1N1CCCCC1,-2.95% (inactive)
12,O=C1C(F)N([S+](=O)([O-])c2ccc3c(c2)OCCO3)CCN1[S+](=O)([O-])c1c(F)cccc1F (stereo not given),5.45% (inactive)
13,O=S(=O)(c1ccc2nc(NCc3ccccc3Cl)ccc2c1)N1CCCCC1,-5.55% (inactive)
14,Nn1c(SCC(=O)NC2CCCC2)nnc1-c1ccccc1F,-7.1% (inactive)
15,CC(=O)c1ccc(NC(=O)CSc2nnc(NC(=O)Nc3ccccc3)s2)cc1,4.75% (inactive)
16,O=C(CSc1nccn1Cc1ccc(Cl)cc1)NCc1ccccc1,0.3% (inactive)
17,CCCS(=O)(=O)c1ncc(Cl)c(C(=O)Nc2scc(-c3ccccc3)c2C(=O)OCC)n1,-3.7% (inactive)
18,CN(C(=O)c1ccc2c(c1)N(Cc1cccc(Cl)c1)C(=O)c1ccccc1S2=O)C1CCCCC1 (stereo not given),0.2% (inactive)
19,CC1CCC2(CC1)N=C(c1ccccc1)C(=O)N2CC(=O)Nc1ccc(F)c(Cl)c1 (stereo not given),-3.15% (inactive)
20,COc1ccccc1-c1cc(C(F)(F)F)nc(S(=O)(=O)CCCC(=O)Nc2ccc(F)cc2F)n1,-0.1% (inactive)
21,COc1cccc(NC(=O)N(Cc2cn(C)c3ccccc23)C2CCCCCC2)c1,1.8% (inactive)
22,O=C(CNC(=O)c1ccccc1)OC(C(=O)Nc1cc([N+](=O)[O-])ccc1F)c1ccccc1 (stereo not given),5.6% (inactive)

row,Structure (SMILES),potentiation
1,O=C(CC1N=C2c3ccccc3N=C(SCc3ccc(F)cc3)N2C1=O)NCc1cccs1 (stereo not given),-0.25% (inactive)
2,CCOc1cc(C2c3c(-c4ccc(Br)cc4)n[nH]c3C(=O)N2c2ccc(Cl)cc2)ccc1O (stereo not given),1.25% (inactive)
3,COc1ccc(N2CCN(C(=O)c3c(C)oc4nc(C)nc(N5CCCC5)c34)CC2)cc1,-1.55% (inactive)
4,CC(=O)Nc1cccc(NC(=O)CSc2cn(CC(=O)N3CCCC3)c3ccccc23)c1,-2.85% (inactive)
5,CCC(=O)N1CCc2cc(CNS(=O)(=O)c3ccc(Br)s3)ccc21,-0.5% (inactive)
6,COc1ccccc1N1CCN(C(CNC(=O)C(=O)NCc2ccc(C)cc2)c2cccnc2)CC1 (stereo not given),3.55% (inactive)
7,COc1ccc(C2=NC(c3ccncc3)=Nc3ccc(Br)cc3N2)cc1,3.45% (inactive)
8,CCOc1ccc(C2C(C#N)=C(N)N(N(C)C)C3=C2C(=O)CCC3)cc1 (stereo not given),-0.15% (inactive)
9,COc1cccc(CNC(=O)c2ccc3c(c2)N(Cc2ccc(C(F)(F)F)cc2)C(=O)c2ccccc2S3)c1OC,-5.65% (inactive)
10,CCOc1ccccc1C(=O)NC1(C(F)(F)F)NC(=O)N(CCc2ccc(OC)c(OC)c2)C1=O (stereo not given),-3.95% (inactive)
11,O=S(=O)(c1ccc2c(c1)OCCO2)N1CCN(S(=O)(=O)c2cc(F)ccc2F)CC1,-0.7% (inactive)
12,CCOc1ccc(C2C3=C(CCCC3=O)N(CC(=O)O)C3=C2C(=O)CCC3)cc1,36% (active)
13,CCOc1ccccc1NC(=O)COc1ccc(S(=O)(=O)N2CCCC2)cc1,-4.6% (inactive)
14,CC(C)NC(=O)NC(=O)CSc1nnc(-c2ccccc2F)n1N,35% (active)
15,Cc1nc(SCC(=O)N2CCN(c3ccccc3)CC2)[nH]c(=O)c1C,5.55% (inactive)
16,COc1cc(OC)cc(C(=O)N[C@H](C(=O)OCC(=O)NC(C)c2ccccc2)C(C)C)c1 (stereo not given in full),36.6% (active)
17,Cc1ccc(C2CCN(C(=O)c3cnn(-c4ccccc4Cl)c3C3CCN(C(=O)OC(C)(C)C)CC3)C2)cc1 (stereo not given),2% (inactive)
18,CCCOc1ccc(NC(=O)CC2C(=O)N(c3ccccc3)C(=O)N2Cc2ccco2)cc1 (stereo not given),-2.9% (inactive)
19,CCc1cc2c(cc3c(=O)n(CC(=O)N4CCN(c5cc(Cl)ccc5C)CC4)ncn32)s1,-2.7% (inactive)
20,Cc1oc2ncnc(N3CCOCC3)c2c1C(=O)NCCc1ccccc1,2.6% (inactive)
21,Cc1onc(-c2ccc(F)cc2F)c1C(=O)Nc1cccc(C(F)(F)F)c1,0.65% (inactive)
22,O=C(CSc1nc2nccnc2c(=O)n1CCc1c[nH]c2ccccc12)Nc1ccccc1F,-3.65% (inactive)

row,Structure (SMILES),potentiation
1,COc1ccc(N2C(=O)CS(=O)(=O)C23C(=O)N(Cc2ccc(C)cc2)c2ccccc23)cc1Cl (stereo not given),-6.6% (inactive)
2,Cc1ccc(OCC(=O)Nc2ccccc2C(=O)NC2CC2)cc1,-0.15% (inactive)
3,O=C(COc1ccccc1)NCc1ccc2c(c1)CCN2C(=O)c1ccc(F)cc1,-2.1% (inactive)
4,Cc1ccc(S(=O)(=O)NC(N)=NCCC[C@@H](NC(=O)CNC(=O)c2ccccc2)C(=O)Nc2cc(C(F)(F)F)ccc2Cl)cc1,5.3% (inactive)
5,Cc1c(Cl)cccc1NC(=O)c1noc2c1CCCC2,2.2% (inactive)
6,CCOc1ccc(N(Cc2ccccc2)C(=O)c2nc(S(C)(=O)=O)ncc2Cl)cc1,-0.05% (inactive)
7,O=C(CNC(=O)c1ccc(Cl)c(C(F)(F)F)c1)OC(C(=O)Nc1cc(C(F)(F)F)ccc1Cl)c1ccccc1 (stereo not given),1.3% (inactive)
8,COc1ccc(N2CCN(C(=O)[C@@H](NC(=O)c3cc(OC)cc(OC)c3)C(C)C)CC2)cc1,-4.25% (inactive)
9,CCOC(=O)c1cccc(NC(=O)c2cc(CN3CCCC3)on2)c1,-7.25% (inactive)
10,N#CN1CCC(NC(=O)c2ccc(F)cc2)CC1,-0.05% (inactive)
11,Nn1c(SCC(=O)NC(=O)NC2CCCC2)nnc1-c1ccccc1F,-9.3% (inactive)
12,COc1ccc(S(=O)(=O)Nc2cccc3cccnc23)c(N)c1,-3.75% (inactive)
13,N#Cc1nc(Nc2cccc(Cl)c2)nc(NC2CCCC2)n1,-2.6% (inactive)
14,Cc1c(C(=O)N2CCCC2)oc2c1-c1nn(CC(=O)NCc3ccc(OC(C)C)cc3)cc1CC2,-0.75% (inactive)
15,Cc1ccc(Cn2c(C)c3cnn(CC(=O)NCc4ccccc4)c(=O)c3c2C)cc1,-1.5% (inactive)
16,O=C(COc1ccc(Cl)cc1)N(Cc1ccco1)Cc1ccco1,1.05% (inactive)
17,O=c1c(NCc2cccs2)nccn1-c1ccccc1,0.1% (inactive)
18,CCc1ccccc1NC(=O)c1ccc2nc(CCc3ccccc3)oc2c1,1% (inactive)
19,Cc1c(CCNC(=O)c2ccc(C(F)(F)F)cc2)sc2nc(-c3ccc(F)cc3)nn12,-2.3% (inactive)

# Reference: PubChem BioAssay AID504651 (National Center for Advancing Translational Sciences (NCATS), 2011)
